The results in this text go back to PubChem BioAssay AID504332 (National Center for Advancing Translational Sciences (NCATS), 2011).

Molecules are shown by their SMILES. About 31,000 (8.9%) of roughly 350,000 compounds were called active. Where a call stands in place of a potency, no number is given. Not shown: some 15% with an inconclusive outcome. Many of the other results were omitted from the sample, so actives are more common in it than they were. Unmarked numbers belong to inactive results. The call rests on the fitted dose curve; in most records, active means well fitted inhibition curve with a large enough effect; inconclusive means small, poorly fitted or top-dose-only effect; inactive means no such curve, though single readings can be large or run the other way.
Potency means the concentration at half of the fitted maximal effect.

Histone-lysine N-methyltransferase EHMT2 (Homo sapiens), sequence (Q96KQ7 913-1193 limits assumed): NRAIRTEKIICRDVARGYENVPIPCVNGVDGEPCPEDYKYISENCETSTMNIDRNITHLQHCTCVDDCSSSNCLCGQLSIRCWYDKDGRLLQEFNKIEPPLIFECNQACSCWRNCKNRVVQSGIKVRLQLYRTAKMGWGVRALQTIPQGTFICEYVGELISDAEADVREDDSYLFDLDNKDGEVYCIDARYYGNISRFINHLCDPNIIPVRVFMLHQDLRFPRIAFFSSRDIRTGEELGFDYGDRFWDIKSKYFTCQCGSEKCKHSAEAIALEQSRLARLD

This experiment addresses Histone-lysine N-methyltransferase EHMT2 (Homo sapiens) (UniProt Q96KQ7). In words: qHTS Assay for Inhibitors of Histone Lysine Methyltransferase G9a. Further: nearly all actives have a fitted effect of over 75% in size. To be noted: G9a H3K9 monomethylation, AlphaScreen, 2 h; series mostly up to 59 µM. The method, boiled down:
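AlphaScreen detection with an anti-monomethyl H3K9 antibody quantified product after a 2 h room-temperature reaction containing 500 nM biotinylated H3K9 peptide, 20 µM SAM and 20 nM enzyme, which had been preincubated 15 min with compound.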
With `COc1cccc(-c2nc(CS(=O)(=O)CC(=O)NCCc3ccc(OC)c(OC)c3)c(C)o2)c1`, the Potency entry is “inactive”.

Turning to `Cc1cc2[nH]ncc2cc1NC(=S)NC(=O)c1ccccc1`, the Potency entry was “inactive”.

`COc1cc(-c2c(-c3ccc4c(c3)OCO4)noc2C)ccc1F`: the Potency entry was “inactive”.

With `OC(COc1ccc(Br)cc1)CN1CCCC1` (centres undefined), the activity, negative = inhibition was 2.27% [at 102 µM]. Still for that read-out and setting: to `COc1ccc(S(=O)(=O)NCc2cccnc2)cc1NC(=O)c1ccc(C)cc1` belongs -33.4% [at 102 µM]. On the same count and under the same terms, to `Cc1cc(C(=O)OC(C)C(=O)NC2CCCCC2C)c(C)o1` (centres undefined) belongs -2.74% [at 102 µM].

Take `Cc1ccc(C(=O)NC(=S)NCc2cccnc2)cc1`: the Potency entry is “inactive”.

For the molecule `O=C(Nc1nc2ccccc2s1)c1ccc2c(c1)OCO2`, the Potency entry was “inactive”. The same measure, in the same setting: then `COC(=O)c1cn(CC(=O)NCc2cccs2)c2ccccc12`, with “inactive”.

`COCCNC(=O)c1ccc2c(c1)N(Cc1cccc(Cl)c1)C(=O)c1ccccc1S2(=O)=O`: the Potency result was “inactive”.

On to `Cc1ccc(-n2c(SCC(=O)N3CCC(C(=O)O)CC3)nc3ccccc3c2=O)cc1C`, for which the Potency result is “inactive”. On the same count and under the same terms, to `CN(C)c1cccc(C(=O)Nc2nc3ccc(S(=O)(=O)NC(C)(C)C)cc3s2)c1` belongs “inactive”; to `COc1cccc(/C=N/NC(=O)c2[nH]nc3c2CCc2ccccc2-3)c1O`, 50.1 µM (active).

With `CN1/C(=C\C=C2\N=C(c3ccc(F)cc3)OC2=O)C(C)(C)c2ccccc21`, the Potency was 4.47 µM (active). Still for that read-out and setting: then `O=C(N/N=C/c1c(Cl)[nH]c2ccccc12)c1sc2ccccc2c1Cl`, with “inactive”. As for `Cc1cccc(OCCC(=O)OCc2csc(CC(=O)Nc3ccccc3C)n2)c1`, the activity, negative = inhibition is -6.68% [at 12.7 µM]. For `COc1ccc2oc(C(=O)NCc3ccco3)c(C)c2c1`, the activity, negative = inhibition is -3.78% [at 102 µM]. Consider `COc1ccc(Cc2nc3ccc(C(=O)NCc4ccc(OC)cc4OC)cc3o2)cc1`, for which the Potency result is “inactive”.

In the case of `C/C(=N/NC(=O)c1ccc(Br)o1)c1ccc(C)o1`, the Potency result is “inactive”. On the same count and under the same terms, to `O=C(Nc1ccc2nc(SCC(=O)N3CCCc4ccccc43)sc2c1)c1ccc(Cl)cc1` belongs “inactive”; to `Cc1ccc(S(=O)(=O)NCCC(=O)NCc2ccc(Cl)cc2)cc1C`, “inactive”. Still for that read-out and setting: then `COC(=O)C(=Nc1ccccc1)/C(C(=O)C(=O)N(C)c1ccccc1)=C(\O)c1ccc(Cl)cc1`, with 20 µM (active). On the same count and under the same terms, then `COCCN1C(=O)C(=O)/C(=C(/O)c2ccc(S(=O)(=O)N3CCOCC3)cc2)C1c1ccc(OC)c(OC)c1` (centres undefined), with “inactive”.

In the case of `OCC[C@H]1C[C@@H](O)[C@H](O)[C@]2(OCCCc3ccccc32)O1`, the activity, negative = inhibition was -3% [at 12.7 µM]. On to `CC(=O)Nc1ccc(NC(=O)c2ccc3c(c2)C(=O)N(c2ccccc2C)C3=O)cc1`, for which the Potency is 39.8 µM (active). For `COc1ccccc1C(=O)NNC(=O)CCN1C(=O)/C(=C\c2ccccc2)SC1=S`, the Potency result is “inactive”. As for `COc1ccccc1CNc1nc2ccc(Cl)cc2n2cnnc12`, the Potency entry is “inactive”.

Take `CC(OC(=O)CCC(=O)c1ccccc1)C(=O)Nc1ccc(F)cc1` (centres undefined): the Potency result was “inactive”.

For `O=C(c1ccc(F)c(S(=O)(=O)N2CCOCC2)c1)N(CCc1ccccc1)Cc1ccccc1`, the activity, negative = inhibition is -4.88% [at 102 µM]. As to `CCOC(=O)C1=C(CCc2ccccc2)NC(=O)NC1c1ccc2ccccc2c1` (centres undefined), the Potency entry is “inactive”.

Regarding `COc1ccc(CN2CCCCC2C)cc1OC` (centres undefined), the Potency entry is “inactive”. For the molecule `O=C(CSc1nnc(-c2cccnc2)n1Cc1ccco1)c1ccc(Cl)cc1`, the Potency entry is “inactive”. Same read-out and setting: to `Brc1ccc(OCCn2ccnc2)cc1` belongs “inactive”; to `Cc1ccc2oc3c(c(=O)c2c1)C(c1ccc([N+](=O)[O-])cc1)N(CCCN1CCOCC1)C3=O` (centres undefined), “inactive”. Still for that read-out and setting: to `COc1cccc(NC(=O)CN(C)C(=O)CSC(=S)N2CCCC2)c1` belongs 14.1 µM (active).

Turning to `NS(=O)(=O)c1ccc(CCNc2nc(C(F)(F)F)nc3ccccc23)cc1`, the Potency was 70.8 µM (active). Still for that read-out and setting: to `O=C(CCC1CCCCC1)Nc1cc(C(F)(F)F)ccc1N1CCOCC1` belongs “inactive”; to `COc1ccc2c(c1)CCc1c(C(=O)Nc3cc(C)ccc3O)noc1-2`, “inactive”; to `CN(C(=O)CN(CCO)CC(=O)N(C)C(C)(C)Cc1ccccc1)C(C)(C)Cc1ccccc1`, “inactive”.

Consider `COC(=O)c1ccc(-c2c(-c3ccccc3)ncc3cc(OC)c(OC)cc23)cc1`, for which the activity, negative = inhibition is -32.8% [at 0.501 µM].

As for `CCCCn1c(=S)[nH]c2cc(S(=O)(=O)N3CCCCC3)ccc21`, the Potency was 1.78 µM (active).

For `Cc1ccc(C2CC(c3cccc(C)c3)n3nc(N)nc3N2)cc1` (centres undefined), the Potency result was “inactive”. Still for that read-out and setting: to `Cc1cc(-c2ccc(C)c(S(=O)(=O)Nc3ccc(S(N)(=O)=O)cc3)c2)on1` belongs “inactive”. For `O=S(=O)(N/N=C\c1cccn1-c1ccccc1)c1ccc2ccccc2c1`, the Potency was 31.6 µM (active). The same measure, in the same setting: to `CCSc1nc2sc3c(c2c(=O)[nH]1)CC(C)(C)OC3` belongs “inactive”; to `COc1ccc(Nc2cc(=O)n(-c3ccccc3)c3c2c(=O)n(C)c(=O)n3C)cc1`, “inactive”; to `Cc1ccc2c(c1)c1ncn(Cc3ccc(F)cc3)c(=O)c1n2C`, “inactive”. For the molecule `Cn1nnnc1SCCCNCc1ccc(Cl)cc1`, the Potency entry was “inactive”. On the same count and under the same terms, to `Cc1nn(C)c2c1c(C(F)(F)F)cc(=O)n2C(C)C(=O)NCc1ccc(Cl)cc1` (centres undefined) belongs “inactive”; to `CN(C)CCCn1c(N)c(C#N)c2nc(C#N)c(C#N)nc21`, 25.1 µM (active). Still for that read-out and setting: then `Cc1n[nH]c(=O)n1-c1ccc(Oc2ccccc2)cc1`, with “inactive”.

In the case of `CCOc1ccccc1CNC(=O)c1ccc(-n2c(C)cc3c2CCC(C)C3)cc1` (centres undefined), the Potency entry was “inactive”. With `C=C(C)C1CC=C(C)/C(=N/NC(=O)CCCNc2cccc(C)c2)C1` (centres undefined), the activity, negative = inhibition was -9.82% [at 102 µM]. With `CC(=O)c1nn(-c2ccc(OC(F)(F)F)cc2)nc1Nc1ccccc1`, the Potency entry is “inactive”.

For the molecule `COc1ccc(S(=O)(=O)n2nc(C)c(S(=O)(=O)N3CCOCC3)c2C)cc1`, the Potency was 79.4 µM (active).

With `OCCN1CCN(C(=S)c2ccc(-c3ccccc3)cc2)CC1`, the Potency was 22.4 µM (active). On the same count and under the same terms, to `CCOC(=O)C1CCCN(S(=O)(=O)c2cc(-c3cc(C)no3)ccc2OC)C1` (centres undefined) belongs “inactive”; to `CCOc1ccccc1NC(=O)CN1CCCN(Cc2cccc(Cl)c2)S1(=O)=O`, “inactive”. The same measure, in the same setting: then `CCN(CC)c1cc(NC2CCCCC2)c2c3c(onc13)-c1ccccc1C2=O`, with 7.08 µM (active).

For `CCN1C(=O)c2cccc3c(N)ccc1c23`, the Potency was 39.8 µM (active). Still for that read-out and setting: to `COc1ccccc1CNC(=O)CCn1c(=O)c2ccccc2n(CC(=O)Nc2ccc(Br)cc2F)c1=O` belongs “inactive”; to `CC(=O)c1c(-c2ccccc2)c2ccccc2[nH]c1=O`, “inactive”.

Turning to `CCOc1ccc(-n2c(SCC(=O)NCc3ccccc3)nc3n[nH]c(C)c3c2=N)cc1`, the Potency result is “inactive”. On the same count and under the same terms, then `COc1ccc(/C=C2\SC(=O)N(CCC(=O)NCCCn3ccnc3)C2=O)cc1`, with “inactive”. The same measure, in the same setting: then `Cn1c(SCC(=O)N2CCOCC2)nnc1-c1ccc(NC(=O)c2ccccc2F)cc1`, with 50.1 µM (active); and `CCCCCN(C(=O)CCC(=O)OCCOc1ccc(OC)cc1)c1c(N)n(CCCC)c(=O)[nH]c1=O`, with “inactive”. For `O=C(CSc1nnc(Nc2ccccc2F)s1)NC1CCCC1`, the Potency is 8.91 µM (active). Same read-out and setting: to `CC(CC(=O)N1CCN(c2ccccc2)CC1)S(=O)(=O)c1ccc2c(c1)NC(=O)CS2` (centres undefined) belongs “inactive”; to `Cc1[nH]n(-c2ccccc2)c(=O)c1N=Nc1ccccc1C(=O)N1CCCCC1`, “inactive”. For `O=C(O)c1ccc(Cn2c(=S)[nH]c3cc(Cl)ccc3c2=O)cc1`, the Potency was 39.8 µM (active). Take `CCCn1c(C)cc(-c2csc(NC(=O)CCc3nc4ccccc4c(=O)[nH]3)n2)c1C`: the Potency is 25.1 µM (active). In the case of `O=C1c2ccccc2C(=O)c2c1cccc2N1CCN(Cc2ccccc2)CC1`, the Potency was 10 µM (active). Consider `Cc1cccn2c(=O)c(/C=C3\SC(=S)N(CC(C)C)C3=O)c(NCCCOC(C)C)nc12`, for which the Potency entry is “inactive”. Turning to `O=C(N/N=C/c1cccc(OCc2ccccc2)c1)c1ccc(Br)o1`, the Potency result is “inactive”. As for `O=Cc1c(Nc2ccccc2Cl)nc2ccccn2c1=O`, the activity, negative = inhibition is 5.69% [at 0.501 µM].

On to `Cc1ccc2oc(=O)c3cnn(CC(=O)N4CCN(c5cccc(Cl)c5)CC4)c3c2c1`, for which the Potency entry was “inactive”. Consider `CCOC(=O)C(C)N(c1ccccc1Cl)S(C)(=O)=O` (centres undefined), for which the activity, negative = inhibition is 25.6% [at 12.7 µM]. As for `COc1ccc(CCN(C(=O)COc2ccccc2)c2nc(-c3ccccc3)cs2)cc1OC`, the Potency result was “inactive”.

Take `CC(C)c1ccc(NC(=O)COC(=O)c2ccc(CN3CCCC3=O)cc2)cc1`: the activity, negative = inhibition was -8.03% [at 12.7 µM].

With `CCC(=O)c1ccc(OCC(=O)OCC(=O)NC2CCCCCC2)cc1`, the activity, negative = inhibition is -31.4% [at 102 µM].

For `Cc1cc(C)n(-c2ccc(Cl)c(C(=O)O)n2)n1`, the Potency result was “inactive”. Same read-out and setting: to `Cc1cc(C)c(C2C3=C(Nc4c2c(C)nn4-c2ccccn2)c2ccccc2C3=O)c(C)c1` (centres undefined) belongs 11.2 µM (active); to `COc1cccc(/C=C2\C=C(c3ccc(C)cc3)OC2=O)c1OC(C)=O`, “inactive”; to `CCCC(=O)C1=C(N(C)c2ccccc2)CC(C)(C)C(C(=O)OC)C1=O` (centres undefined), “inactive”.

In the case of `CCc1ccccc1OCC(=O)Nc1ccc(C)c(S(=O)(=O)N2CCCCCC2)c1`, the activity, negative = inhibition is 18.3% [at 12.7 µM]. `COc1ccc(CCNC(=S)N2CCN(S(=O)(=O)c3ccc(Cl)cc3)CC2)cc1`: the Potency result was “inactive”.

`CCN(CC)CCN1C(=O)C2C(C(=O)Nc3ccc(Br)cc3)C3C=CC2(O3)C1C(=O)NC1CCCCC1` (centres undefined): the Potency was 50.1 µM (active). The same measure, in the same setting: to `Cc1nc2ccccc2c(=O)n1-c1ccc(F)c(NC(=O)c2cccs2)c1` belongs “inactive”. Turning to `Cc1ccc(S(=O)(=O)N2CCN(C(=O)Cc3sc(C)nc3-c3ccc(F)cc3)CC2)c(C)c1`, the Potency entry is “inactive”. For the molecule `CCc1ccccc1NC(=O)CN(C)C(=O)COc1ccc(C)nc1[N+](=O)[O-]`, the Potency entry is “inactive”.

Consider `COc1ccc(S(=O)(=O)N2CCN(CC(=O)NCC3(N4CCOCC4)CCCCC3)CC2)cc1`, for which the activity, negative = inhibition is -3.79% [at 12.7 µM]. As to `CSc1ccccc1N1CCN(CCCCCC(=O)NC2CCCc3ccccc32)CC1` (centres undefined), the Potency is 21.2 µM (active). For the molecule `CCOC(=O)c1c(-c2ccccc2)oc2cc(Br)c(O)cc12`, the Potency result was “inactive”. For `CC(=O)Nc1ccc(NC(=O)c2cc3sccc3n2Cc2ccc(F)cc2)cc1`, the Potency result was “inactive”. Still for that read-out and setting: to `O=C(NCCN1CCN(C(=O)c2cccc([N+](=O)[O-])c2)CC1)C(=O)NCc1ccc(Cl)cc1` belongs “inactive”.

As to `COc1cccc(N2C(=O)CN(Cc3ccccc3)C2=S)c1`, the Potency result was “inactive”. For `COc1cccc2cc(-c3nc(Cl)c4c5c(sc4n3)CC(C)CC5)c(=O)oc12` (centres undefined), the Potency entry was “inactive”. Same read-out and setting: then `CC(=O)c1ccc(NC(=O)c2nc3nc(C)cc(C(F)F)n3n2)cc1`, with “inactive”. For `COc1ccc(CNC(=O)c2cc(C(=O)C3CC3)c[nH]2)cc1`, the Potency result is “inactive”.
